This is a sample that favours compounds with a hit; in the whole collection about 5% have one here.
SENP8 block-1: SENP8 protease inhibitors, primary screen, biochemical, luminescence. inhibition, % at 10 µM. purified SENP8, Z-RLRGG-aminoluciferin cleavage. hit rate 1.2% among 330,000. AID 2540, 2010; in the data active = inhibition above about 50%
Target sequence (Q96LD8 whole entry, looked up): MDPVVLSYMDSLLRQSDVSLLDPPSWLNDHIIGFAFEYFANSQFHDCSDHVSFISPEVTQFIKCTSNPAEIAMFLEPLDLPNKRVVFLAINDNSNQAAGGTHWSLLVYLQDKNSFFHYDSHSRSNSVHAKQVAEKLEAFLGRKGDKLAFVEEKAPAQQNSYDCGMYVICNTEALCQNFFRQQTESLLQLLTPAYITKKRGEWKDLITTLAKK
EBI2 antag: EBI2 receptor antagonists, beta-arrestin recruitment, primary screen, cell-based, luminescence, 7a,25-OHC stimulation, uHTS | G-protein coupled receptor 183 (Homo sapiens), P32249 | 7a,25-OHC stimulated | inhibition, % at 5 µM | hit rate 0.81% among 360,000 | AID 651636, 2012; in the data active = inhibition above about 38%;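 note: enzyme fragment complementation signal reports receptor beta-arrestin coupling in cells; 0% = agonist plus DMSO wells and 100% = wells without agonist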
SENP7 inh: SENP7 protease inhibitors, primary screen, biochemical, luminescence, uHTS | Sentrin-specific protease 7 (Homo sapiens), Q9BQF6 | recombinant SENP7, Z-RLRGG-aminoluciferin luminescence, 40 min | inhibition, % at 5 µM | hit rate 1.5% among 330,000;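 active = inhibition above about 50% at the single test dose, limit read from the data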;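 note: plate controls were DMSO with enzyme for no effect and no enzyme buffer wells for full effect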
Target sequence (Q9BQF6 706-1050 limits assumed): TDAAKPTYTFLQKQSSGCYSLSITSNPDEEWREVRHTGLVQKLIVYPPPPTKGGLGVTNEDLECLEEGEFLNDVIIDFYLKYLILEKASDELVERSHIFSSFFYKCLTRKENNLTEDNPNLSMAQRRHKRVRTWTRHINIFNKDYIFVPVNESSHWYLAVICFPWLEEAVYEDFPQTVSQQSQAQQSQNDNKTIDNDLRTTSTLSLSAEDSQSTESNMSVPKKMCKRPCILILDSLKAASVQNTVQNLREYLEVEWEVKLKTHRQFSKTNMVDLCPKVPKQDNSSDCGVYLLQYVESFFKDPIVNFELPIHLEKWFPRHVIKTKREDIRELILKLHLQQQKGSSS
SENP8 block-2: human SENP8 protease inhibitors, primary screen, biochemical, fluorescence, Nedd8 protein substrate, uHTS; Sentrin-specific protease 8 (Homo sapiens), Q96LD8; recombinant SENP8; inhibition, % at 20 µM; hit rate 0.64% among 360,000; in the data active = inhibition mostly above about 40%, no sharp cut-off; inactive = mostly below about 27%
SENP6 inh: SENP6 protease inhibitors, primary screen, biochemical, luminescence, uHTS. AID 2599, 2010. Sentrin-specific protease 6 (Homo sapiens), Q9GZR1. hit rate 1.8% among 330,000. inhibition, % at 10 µM. Recombinant SENP6 catalytic domain, aminoluciferin luminescence;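 active = inhibition above about 50% at the single tested dose, limit read from the data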;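 note: plate controls were DMSO wells with enzyme for no effect and DMSO wells lacking enzyme for full effect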
AHR activator: AHR activators, primary screen, cell-based, luminescence, luciferase reporter, human; activation, % at 5 µM; AHR-responsive luciferase reporter cells; AID 2796, 2010; hit rate 2.5% among 320,000; Aryl hydrocarbon receptor (Homo sapiens), P35869; in the data active = activation above about 47%;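 note: 0% = vehicle wells and 100% = reference agonist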
SENP8 confirm: SENP8 protease inhibitors, retest, confirmation, biochemical, luminescence, single concentration; inhibition, % at 12.5 µM; shares compounds with SENP7 inh; hit rate 40% among 6,200; Recombinant SENP8, Z-RLRGG-aminoluciferin luminescence, 60 min;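 active = mean inhibition across replicates above about 50%, limit read from the data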
SENP6 conf: SENP6 protease inhibitors, confirmation, biochemical, luminescence, single concentration. shares compounds with SENP7 inh. recombinant SENP6, Z-RLRGG-aminoluciferin luminescence. inhibition, % at 12.5 µM. hit rate 58% among 6,200. AID 488915, 2010
SENP7 confirm: SENP7 protease inhibitors, retest, confirmation, biochemical, luminescence, single concentration | recombinant SENP7, Z-RLRGG-aminoluciferin luminescence, 40 min | hit rate 69% among 6,200 | AID 488917, 2010 | shares compounds with SENP7 inh | inhibition, % at 12.5 µM
Casp3 SENP sel: caspase-3 protease inhibitors, confirmation, selectivity assay for SENP inhibitor project, biochemical, single concentration | shares compounds with SENP7 inh | purified caspase-3, Z-DEVD-aminoluciferin luminescence, 60 min | inhibition, % at 12.5 µM | hit rate 60% among 6,200 | AID 488918, 2010;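 active = mean inhibition above about 50%, limit read from the data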;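 note: plate controls were enzyme with DMSO for no effect and wells without caspase-3 for full effect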
Target sequence (P42574 28-227 limits assumed): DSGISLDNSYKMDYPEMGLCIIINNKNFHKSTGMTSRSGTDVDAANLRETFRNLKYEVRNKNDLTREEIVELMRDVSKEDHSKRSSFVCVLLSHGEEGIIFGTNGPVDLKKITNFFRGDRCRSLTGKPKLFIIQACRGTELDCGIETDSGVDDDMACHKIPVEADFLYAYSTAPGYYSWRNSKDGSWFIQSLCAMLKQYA
SENP luc ctr: luminescence interference (SENP counter-screen); hit rate 39% among 6,200; inhibition, % at 12.5 µM; Pre-incubated SENP8/Z-RLRGG-aminoluciferin, luciferase luminescence interference; shares compounds with SENP7 inh;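 active = mean inhibition above about 50% when retested at one dose, limit read from the data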;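 note: plate controls were DMSO wells with completed reaction for no effect and substrate without enzyme for full effect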
* = called active by the depositor; i = inactive; . = not tested or not shown.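 Rule for the calls, unless noted: active = mean inhibition above about 50% in the one-dose retest (limit read from the data); inactive = the rest.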

SMILES | SENP8 block-1 | EBI2 antag | SENP7 inh | SENP8 block-2 | SENP6 inh | AHR activator | SENP8 confirm | SENP6 conf | SENP7 confirm | Casp3 SENP sel | SENP luc ctr
CCOc1cccc2sc(N(CCN(C)C)C(=O)CCS(=O)(=O)c3ccccc3)nc12 | 3.9 | 10.5 | 0.9 | 5.7 | -1.7 | 1.6 | . | . | . | . | .
COc1ccccc1NC(=O)Nc1ccc(-n2ccc(C(F)(F)F)n2)cc1 | 73.2* | -7.1 | 82.3* | 14.3 | 80.1* | -3.9 | 76.1* | 82.5* | 92.8* | 44.3 | 69.1*
C=C(C)CN(CC)c1nc(N)c2c(N)nc3c(c2c1C#N)CC(=O)N3C12CC3CC(CC(C3)C1)C2 | 86.5* | 37.9 | 27.0 | -209.8 | 85.1* | 6.5 | -9.6 | -5.4 | -9.5 | -10.8 | -7.4
Cc1ccc(C(=O)c2cc3ccccc3o2)cc1 | 44.0 | 3.6 | 56.5* | 16.6 | 76.8* | -1.6 | 31.5 | 59.8* | 86.0* | 51.7* | 58.8*
C=C(c1ccccc1)c1ccccc1N | 1.3 | 1.1 | 5.8 | 11.1 | -8.2 | 0.8 | . | . | . | . | .
CCCCc1ccc(-c2ccc(Br)cc2O)nc1 | -5.1 | -6.7 | 67.6* | 28.0 | 12.1 | -2.4 | 9.5 | 9.8 | 10.9 | 25.0 | 3.9
Cc1csc(NC(=O)c2ccc(N3CCCC3=O)cc2)n1 | 62.8* | 7.1 | 79.1* | -19.0 | 77.0* | -6.7 | 18.3 | 22.7 | 62.9* | 84.8* | 36.8
CCOc1ccc(NC(=O)c2cc(S(=O)(=O)N3CCOCC3)cn2C)cc1 | -8.1 | -7.4 | -16.9 | 13.5 | -1.7 | 5.0 | . | . | . | . | .
c1ccc2[nH]c(SCc3ccc(-c4nnco4)cc3)nc2c1 | 44.7 | 1.3 | 71.1* | 36.1 | 72.3* | 3.2 | 64.3* | 61.1* | 87.8* | 81.2* | 75.4*
COc1cccc2cc(-c3nnc(-c4ccccc4)o3)c(=O)oc12 | 73.8* | -21.6 | 89.9* | -222.9 | 92.1* | 0.0 | -0.2 | 1.6 | 3.4 | 5.4 | 9.8
Clc1ccc(COn2c(-c3ccc(Cl)cc3)nc3ccccc32)cc1 | 4.1 | 11.8 | -5.2 | -0.3 | 18.4 | 7.2 | . | . | . | . | .
O=C(Nc1ccccc1)c1ccc(CSc2ncccn2)cc1 | 85.4* | 7.9 | 91.3* | 15.5 | 88.8* | 6.4 | 71.6* | 86.5* | 95.9* | 90.3* | 27.7
COc1cccc(CNC(=O)[C@@H]2CCCN2C(=O)[C@H]2CCCCN2C(=O)c2cccc3ccccc23)c1 | . | -14.3 | . | 12.4 | . | . | . | . | . | . | .
CCCC(=O)Nc1c2c(nn1-c1ccc([N+](=O)[O-])cc1)CS(=O)(=O)C2 | -2.1 | -4.5 | -2.3 | 29.7 | 9.0 | 0.0 | . | . | . | . | .
O=C1C(Cl)=C(N2CCC(C(=O)O)CC2)C(=O)c2ccccc21 | 28.0 | -17.4 | 38.8 | -30.4 | 63.3* | 12.6 | 56.2* | 71.0* | 14.9 | -1.0 | -3.8
COc1ccc(C(C[N+](=O)[O-])c2c(C)[nH]n(-c3ccccc3)c2=O)cc1 (stereo unspecified) | 48.1 | -25.5 | 60.8* | 84.3* | 65.5* | 17.0 | 18.5 | 59.8* | 36.4 | -0.5 | -0.1
O=C(COc1cc(F)ccc1[N+](=O)[O-])Nc1ccc2c(c1)OCO2 | 6.6 | -1.1 | 2.1 | 7.8 | 8.2 | -4.1 | . | . | . | . | .
Cc1cc(C)c2c(N)c(C(=O)Nc3ncc(C)s3)sc2n1 | 71.7* | -5.5 | 25.7 | i | 87.3* | 40.6 | -25.0 | 86.0* | 99.3* | 91.5* | -2.1
Cc1ccc(-c2nnc(-c3ccccc3)o2)cc1 | 82.2* | 5.1 | 92.7* | -7.9 | 92.2* | 7.7 | -6.7 | 80.5* | 95.6* | 86.4* | 53.5*
Cc1ccc(S(=O)(=O)N2[C@@H](CO)CO[C@H]2CC(=O)c2ccccc2)cc1 | . | 3.1 | . | 23.3 | . | . | . | . | . | . | .
O=C(N/N=C/c1ccc(-c2cccc([N+](=O)[O-])c2)o1)c1cccs1 | 0.3 | 0.1 | -2.9 | 25.6 | 0.0 | 27.0 | . | . | . | . | .
Cc1ccc(S(=O)(=O)N2CCN(C(=O)COC(=O)COc3ccc(Cl)cc3C)CC2)c(C)c1 | . | -5.4 | . | 17.6 | . | . | . | . | . | . | .
NC(Cc1ccc(F)cc1)c1csc(NC(=O)NC(c2ccccc2)c2ccccc2)n1 (stereo unspecified) | . | 5.7 | . | 19.6 | . | . | . | . | . | . | .
COc1cc(/C=C/C(=O)NCCn2c(C)cc3ccccc32)cc(OC)c1OC | 0.9 | 8.6 | -1.9 | -55.9 | -3.8 | 18.8 | . | . | . | . | .
CC(=O)c1sc(NC(=O)c2cc(=O)c3ccccc3o2)nc1C | 67.0* | -4.8 | 64.4* | 15.3 | 82.3* | 6.3 | 79.3* | 81.7* | 96.2* | 90.3* | 47.5
SMILES | SENP8 block-1 | EBI2 antag | SENP7 inh | SENP8 block-2 | SENP6 inh | AHR activator | SENP8 confirm | SENP6 conf | SENP7 confirm | Casp3 SENP sel | SENP luc ctr
CCc1ccc2oc(C(=O)Nc3cccnc3)c(C)c2c1 | 48.9 | -2.5 | 69.0* | 22.0 | 63.7* | -5.6 | 18.8 | 67.3* | 91.6* | 55.1* | 10.4
C=CCn1c(COc2ccc(OC)cc2)nnc1SCn1nnc2ccccc2c1=O | 2.9 | -4.7 | 2.3 | 3.8 | -7.5 | 4.4 | . | . | . | . | .
O=C(O)c1cc(O)c2c(c1)[C@H]([C@H]1c3cc(C(=O)O)cc(O)c3C(=O)c3c(O[C@@H]4O[C@H](CO)[C@@H](O)[C@H](O)[C@H]4O)cccc31)c1cccc(OC3O[C@H](CO)[C@@H](O)[C@H](O)[C@H]3O)c1C2=O (stereo partly specified) | 22.9 | -10.6 | -56.4 | 10.0 | -69.8 | 8.8 | . | . | . | . | .
O=C1N=c2ccccc2=C1c1sc(NS(=O)(=O)Cc2ccccc2)nc1O | 40.3 | 9.1 | 69.1* | 33.3 | 87.9* | 21.4 | 77.9* | 72.9* | 92.4* | 38.9 | 38.5
CN(C(=O)COC(=O)C1CCN(S(=O)(=O)c2cccs2)CC1)c1ccccc1 | 1.2 | 4.1 | 12.9 | 23.7 | -23.4 | -0.4 | . | . | . | . | .
O=[N+]([O-])c1ccc(/C=N/Nc2ncccc2[N+](=O)[O-])s1 | 27.0 | 13.5 | 90.7* | 33.4 | 40.7 | 19.0 | 23.1 | 22.1 | 19.1 | 35.4 | 5.7
CN(C)c1ccc(/C=N\NC(=O)c2cccc3cc[nH]c23)cc1 | 76.2* | 7.5 | 84.5* | -429.9 | 85.9* | 16.5 | 84.0* | 81.9* | 94.7* | 79.5* | 63.8*
COc1ccc(-c2nnc(-c3cc4ccccc4oc3=O)o2)cc1 | -7.5 | -9.0 | 3.3 | -349.2 | -7.0 | -0.4 | . | . | . | . | .
O=C1c2cc(Br)ccc2OC2C=CC=CC12 (stereo unspecified) | . | -7.4 | 35.9 | -7.7 | . | . | . | . | . | . | .
CCc1nc(N2CCN(S(C)(=O)=O)CC2)c2c3c(sc2n1)CCCC3 | -3.1 | 3.1 | -4.7 | 14.6 | -15.5 | 1.7 | . | . | . | . | .
CCOC(=O)C1(CC2CCCCO2)CCN(C(=O)Nc2cccc(SC)c2)CC1 (stereo unspecified) | -5.0 | 25.7 | -0.8 | 1.3 | -23.6 | 7.6 | . | . | . | . | .

Screening results: PubChem, several laboratories
